PubChem BioAssay AID372 (MTDP, 2006)
The campaign covered roughly 100,000 compounds. About 770 (0.77%) were called active. This excerpt belongs to a sample that is enriched for actives. Unmarked numbers belong to inactive results. No stated cut-off is given here; in the data, active means inhibition above about 50%; inactive means the rest.

target: Gag-Pol polyprotein (Human immunodeficiency virus type 1 group M subtype B (isolate HXB2)) (UniProt P04585); assay: RNase H inhibition, HIV 1 Gag Pol polyprotein, FRET biochemical assay, screening (AID 372); details: HIV-1 RT RNase H, FRET RNA/DNA substrate fluorescence; at 10 µM; stronger effect = higher value

| SMILES | inhibition |
| --- | --- |
| COc1cc2ccccc2cc1C(=O)Nc1ccc(Br)cc1F | 18% |
| Cc1ccc(N=C2NC(=O)/C(=C/c3ccc(-c4ccc(Cl)c([N+](=O)[O-])c4)o3)S2)cc1Cl | 31% |
| CCOc1ccc(C(=O)NCc2cccnc2)cc1Br | 0% |
| COC(=O)C1=C(C(=O)OC)SC(=C2C(=S)C(C)(C)N(C(=O)/C=C/c3ccc(OC)c(OC)c3)c3ccc(OC)cc32)S1 | 53% (active) |
| N#C/C(=C/Nc1cc(Cl)cc(Cl)c1)c1nc(-c2ccc3c(c2)OCO3)cs1 | 39% |
| C=CCN1C(=O)/C(=C\c2ccc(-c3ccc(Br)cc3)o2)C(=O)NC1=S | 32% |
| O=C1CC(NCc2ccc3c(c2)OCO3)C(=O)N1c1ccc(Cl)cc1 (stereo not given) | 8% |
| Cc1ccc(N2C(=O)/C(=C/c3ccc(Cl)cc3)SC2=S)cc1C | 5% |
| Cc1ccc2oc(-c3ccc(C)c(NC(=O)Cc4ccccc4)c3)nc2c1 | 18% |
| O=C1c2ccccc2CCC1C1(O)C(=O)Nc2ccc(Br)cc21 (stereo not given) | 2% |
| CCN(CC)CCCCCOc1cc(C)cc(C)c1 | 17% |
| COc1ccccc1CC(=O)Nc1cccc(C)c1 | 0% |
| COc1cc(C(=S)N2CCOCC2)cc(I)c1O | 45% |
| Cc1ccc(-n2nc3ccc(NC(=O)c4cccc([N+](=O)[O-])c4)cc3n2)cc1Cl | 43% |
| COc1ccc(-n2nnnc2C(=Cc2ccc(N(C)C)cc2)c2nnnn2-c2ccc(OC)cc2)cc1 | 9% |
| CC(=O)Oc1ccc(/C=C2/N=C(c3cccc([N+](=O)[O-])c3)OC2=O)cc1 | 14% |
| CC(=O)c1cccc(N/C=C\C(=O)c2ccc(Cl)c(Cl)c2)c1 | 10% |
| COc1cc(/C=C2\SC(=S)NC2=O)cc(Br)c1OC(=O)c1ccccc1 | 58% (active) |
| Cc1cccc(NC(=O)Nc2ccc(-c3nc4ccccc4s3)cc2)c1 | 50% (active) |
| COc1cc(NC(=S)NC(=O)c2cccc(F)c2)ccc1NC(=O)c1cc2ccccc2o1 | 58% (active) |

| SMILES | inhibition |
| --- | --- |
| COc1ccccc1NC(=O)c1ccc(CN(c2ccccc2)S(C)(=O)=O)cc1 | 0% |
| Oc1ccc(C=Nc2ccc(O)cc2)cc1 | 4% |
| CCc1cc(=O)oc2c(C)c(OCc3ccc(Cl)cc3)ccc12 | 5% |
| CCC(=S)/C=C1\Sc2ccc(OC)cc2N1CCCS(=O)(=O)O | 11% |
| COc1ccc(-c2nc3ccc(Cc4ccc5nc(-c6ccc(OC)cc6)c(-c6ccc(OC)cc6)nc5c4)cc3nc2-c2ccc(OC)cc2)cc1 | 55% (active) |
| COc1ccc(OC)c(S(=O)(=O)n2nnc3ccccc32)c1 | 3% |
| COc1ccc(OC)c(CNCc2ccc3c(c2)OCO3)c1 | 6% |
| COc1ccc(C(=O)Nc2ccc(NC(=O)c3ccccc3)cc2)cc1[N+](=O)[O-] | 23% |
| Cc1ccc(S(=O)(=O)c2ccc(C)c(S(N)(=O)=O)c2)cc1S(N)(=O)=O | 0% |
| O=C(COc1ccc(Cl)cc1Cl)Nc1ccc(O)c(-c2nc3ccccc3s2)c1 | 61% (active) |
| Cc1ccc(-c2ccccc2)n1-c1ccc(Cl)c(C(=O)O)c1 | 3% |
| COc1ccc2c(c1)C1C=CCC1C(C(=O)O)N2 (stereo not given) | 25% |
| O=C1NC(=O)N(c2cccc(Br)c2)C(=O)/C1=C/c1cc(Cl)c(O)c(Cl)c1 | 10% |
| O=C(Nc1ccc2oc(-c3ccc(F)cc3)nc2c1)c1ccc2c(c1)OCCO2 | 51% (active) |
| Cc1ccc(NC(=O)CN(c2ccc(Br)cc2)S(=O)(=O)c2ccccc2)cc1Cl | 7% |
| O=C(/C=C\c1ccccc1)Nc1ccc2oc(-c3ccccc3)nc2c1 | 16% |
| CCOc1ccc2ccc(OCC)c(/C=C3/C(=O)NC(=O)N(Cc4ccco4)C3=O)c2c1 | 26% |
| O=C(Nc1cc([N+](=O)[O-])ccc1F)c1ccc(-c2cc(Cl)ccc2Cl)o1 | 31% |
| Oc1cccc(-c2nc(-c3ccccc3)c(-c3ccc(Br)cc3)[nH]2)c1 | 22% |
| COc1ccc(OCC(=O)Nc2ccc(-c3nc4cc(C)ccc4o3)cc2)cc1 | 19% |

| SMILES | inhibition |
| --- | --- |
| CC(C)Cn1nc(-c2ccccc2)c2ccccc2c1=O | 18% |
| CCOc1ccc(C(=O)Nc2cc(Cl)cc(Cl)c2)cc1Br | 1% |
| CCOC(=O)C1CCCN(C(=O)c2cc(C(=O)OC)cc([N+](=O)[O-])c2)C1 (stereo not given) | 16% |
| CCOC(=O)C(CCCCCOc1ccccc1C(C)(C)C)C(=O)OCC | 20% |
| Cc1ccc(/C=C2\SC(=S)N(CCC(=O)Nc3ccc(Cl)cc3)C2=O)cc1 | 18% |
| COc1c(Cl)cc(C(=O)Nc2cccc(-c3nc4cc(C)cc(C)c4o3)c2)cc1Cl | 20% |
| CCOC(=O)c1c(-c2ccc(C(C)C)cc2)csc1N | 27% |
| Cc1cccc(C)c1OCCOc1ccccc1/C=C1\SC(=S)N(C)C1=O | 13% |
| O=C1NC(=O)C(=Cc2cn(-c3ccccc3)nc2-c2ccc(Br)cc2)C(=O)N1 | 59% (active) |
| N#C/C(=C/c1ccc(OCc2ccc(C(=O)O)cc2)cc1)C(=O)Nc1ccccc1 | 0% |
| O=C(Nc1ccccc1C#Cc1ccccc1)C(c1ccccc1)c1ccccc1 | 8% |
| COc1ccc(C2(CNS(=O)(=O)c3ccccc3)CCCC2)cc1OC | 0% |
| O=C(Cc1cccs1)Nc1ccc(/C=C/C(=O)c2ccccc2)cc1 | 8% |
| CCOc1ccccc1OCCOCCOc1c(C)cc(C)cc1Cl | 33% |
| CC(C)(C)C1=CC(C(C)(C)C)=C(Cl)C(=O)C1=O | 69% (active) |
| Cc1ccc2nc(-c3ccc(NC(=S)NC(=O)c4ccccc4)cc3)oc2c1 | 58% (active) |
| Cn1c(=O)c(Sc2ccccc2)c(Sc2ccccc2)c2ccccc21 | 43% |
| Cc1nn(C(=O)C(C)N2C(=O)c3ccccc3C2=O)c(C)c1Br (stereo not given) | 41% |
| COc1ccc(OC)c(/C=C2/SC(=S)N(c3ccc(Cl)cc3)C2=O)c1 | 4% |
| Cc1cc(/C=N/NC(N)=S)c(C)n1-c1cccc([N+](=O)[O-])c1 | 52% (active) |
